Assay results published in ChEMBL document CHEMBL1961873, “Compounds: GSK PKIS; Assays: Nanosyn kinase panel” (2012).

Key:
[1] = target: Sphingosine kinase 1 (Homo sapiens) (UniProt Q9NYA1); conditions: at 1 µM;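 note: mean SPHK1 inhibition value reported from the GSK PKIS kinase panel screen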
[2] = target: T1, Sphingosine kinase 2 (Homo sapiens) (UniProt Q9NRA0); conditions: at 0.1 µM
T1 sequence (whole entry): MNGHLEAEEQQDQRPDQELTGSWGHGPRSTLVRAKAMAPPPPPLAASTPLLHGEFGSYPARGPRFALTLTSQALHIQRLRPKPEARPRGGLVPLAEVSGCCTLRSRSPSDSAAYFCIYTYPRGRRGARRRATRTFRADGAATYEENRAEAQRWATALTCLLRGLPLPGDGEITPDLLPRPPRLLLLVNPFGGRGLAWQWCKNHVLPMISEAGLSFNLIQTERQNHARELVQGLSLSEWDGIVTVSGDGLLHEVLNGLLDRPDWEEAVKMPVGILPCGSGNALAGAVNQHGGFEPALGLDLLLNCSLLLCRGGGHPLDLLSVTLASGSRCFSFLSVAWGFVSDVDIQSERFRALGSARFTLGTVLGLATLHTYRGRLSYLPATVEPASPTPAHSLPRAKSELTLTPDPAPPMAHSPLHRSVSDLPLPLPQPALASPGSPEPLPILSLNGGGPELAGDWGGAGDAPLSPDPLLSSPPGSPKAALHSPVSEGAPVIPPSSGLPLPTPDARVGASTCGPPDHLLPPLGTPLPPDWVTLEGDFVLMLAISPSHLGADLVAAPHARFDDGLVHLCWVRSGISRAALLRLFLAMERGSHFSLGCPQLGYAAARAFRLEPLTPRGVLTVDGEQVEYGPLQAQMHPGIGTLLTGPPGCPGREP

[3] = target: T1, Sphingosine kinase 2 (Homo sapiens); conditions: at 1 µM
[4] = target: Casein kinase II subunit alpha (Homo sapiens) (UniProt P68400); conditions: at 0.1 µM
Chain of Casein kinase II subunit alpha (Homo sapiens) (P68400 whole entry, looked up): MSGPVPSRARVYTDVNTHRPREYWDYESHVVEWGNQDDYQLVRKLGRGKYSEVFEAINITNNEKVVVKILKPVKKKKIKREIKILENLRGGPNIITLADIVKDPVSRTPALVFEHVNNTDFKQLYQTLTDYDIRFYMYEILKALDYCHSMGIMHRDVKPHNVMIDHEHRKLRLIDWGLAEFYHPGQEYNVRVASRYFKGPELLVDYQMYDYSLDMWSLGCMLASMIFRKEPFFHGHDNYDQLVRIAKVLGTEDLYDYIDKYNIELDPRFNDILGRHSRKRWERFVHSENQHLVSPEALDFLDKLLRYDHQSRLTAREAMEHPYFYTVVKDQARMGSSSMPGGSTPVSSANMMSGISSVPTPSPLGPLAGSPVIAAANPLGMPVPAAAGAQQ

[5] = target: Casein kinase II subunit alpha (Homo sapiens) (UniProt P68400); conditions: at 1 µM
[6] = target: T2, Inhibitor of nuclear factor kappa-B kinase subunit alpha (Homo sapiens) (UniProt O15111); conditions: at 0.1 µM
T2 sequence (whole entry): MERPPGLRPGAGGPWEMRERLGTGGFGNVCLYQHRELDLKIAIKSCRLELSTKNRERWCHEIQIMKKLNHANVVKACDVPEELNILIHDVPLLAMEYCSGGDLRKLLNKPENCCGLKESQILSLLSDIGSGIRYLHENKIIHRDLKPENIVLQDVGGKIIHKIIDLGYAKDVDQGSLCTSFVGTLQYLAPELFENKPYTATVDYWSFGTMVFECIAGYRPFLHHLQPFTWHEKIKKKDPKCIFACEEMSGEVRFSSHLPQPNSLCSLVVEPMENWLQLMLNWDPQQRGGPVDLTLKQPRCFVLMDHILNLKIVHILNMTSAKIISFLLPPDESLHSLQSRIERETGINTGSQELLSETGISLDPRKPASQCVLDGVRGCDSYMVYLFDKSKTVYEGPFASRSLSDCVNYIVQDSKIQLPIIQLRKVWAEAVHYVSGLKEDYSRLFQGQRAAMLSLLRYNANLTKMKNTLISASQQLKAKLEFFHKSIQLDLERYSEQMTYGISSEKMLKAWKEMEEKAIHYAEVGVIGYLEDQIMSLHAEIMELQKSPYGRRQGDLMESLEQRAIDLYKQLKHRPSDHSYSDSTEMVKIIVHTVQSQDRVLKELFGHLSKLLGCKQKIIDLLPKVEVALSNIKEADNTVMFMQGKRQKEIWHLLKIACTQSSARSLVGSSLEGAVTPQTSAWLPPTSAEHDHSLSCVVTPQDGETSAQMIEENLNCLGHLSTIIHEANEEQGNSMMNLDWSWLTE

[7] = target: T2, Inhibitor of nuclear factor kappa-B kinase subunit alpha (Homo sapiens); conditions: at 1 µM
[8] = target: T3, Inhibitor of nuclear factor kappa-B kinase subunit beta (Homo sapiens) (UniProt O14920); conditions: at 0.1 µM
T3 sequence (whole entry): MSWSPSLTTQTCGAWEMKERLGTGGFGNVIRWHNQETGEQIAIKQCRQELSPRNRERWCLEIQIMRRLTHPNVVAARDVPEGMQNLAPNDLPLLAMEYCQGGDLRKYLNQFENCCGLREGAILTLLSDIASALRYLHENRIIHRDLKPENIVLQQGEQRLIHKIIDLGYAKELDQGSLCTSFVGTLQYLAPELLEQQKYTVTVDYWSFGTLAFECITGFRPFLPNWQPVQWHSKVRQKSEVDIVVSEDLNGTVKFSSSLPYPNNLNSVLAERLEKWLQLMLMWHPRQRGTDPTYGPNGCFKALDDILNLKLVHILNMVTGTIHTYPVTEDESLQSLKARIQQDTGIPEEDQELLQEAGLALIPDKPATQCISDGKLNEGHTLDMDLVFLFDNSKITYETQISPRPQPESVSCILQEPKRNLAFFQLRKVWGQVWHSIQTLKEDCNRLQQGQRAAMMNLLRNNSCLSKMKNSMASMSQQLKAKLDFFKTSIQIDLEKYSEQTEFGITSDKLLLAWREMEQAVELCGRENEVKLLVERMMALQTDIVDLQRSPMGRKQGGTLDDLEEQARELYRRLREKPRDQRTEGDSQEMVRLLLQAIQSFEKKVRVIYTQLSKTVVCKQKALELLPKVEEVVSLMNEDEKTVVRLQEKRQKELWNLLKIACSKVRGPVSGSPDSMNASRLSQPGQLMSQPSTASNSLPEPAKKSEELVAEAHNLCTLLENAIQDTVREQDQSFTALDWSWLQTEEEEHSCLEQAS

[9] = target: T3, Inhibitor of nuclear factor kappa-B kinase subunit beta (Homo sapiens); conditions: at 1 µM
[10] = target: T4, Inhibitor of nuclear factor kappa-B kinase subunit epsilon (Homo sapiens) (UniProt Q14164); conditions: at 0.1 µM
T4 sequence (whole entry): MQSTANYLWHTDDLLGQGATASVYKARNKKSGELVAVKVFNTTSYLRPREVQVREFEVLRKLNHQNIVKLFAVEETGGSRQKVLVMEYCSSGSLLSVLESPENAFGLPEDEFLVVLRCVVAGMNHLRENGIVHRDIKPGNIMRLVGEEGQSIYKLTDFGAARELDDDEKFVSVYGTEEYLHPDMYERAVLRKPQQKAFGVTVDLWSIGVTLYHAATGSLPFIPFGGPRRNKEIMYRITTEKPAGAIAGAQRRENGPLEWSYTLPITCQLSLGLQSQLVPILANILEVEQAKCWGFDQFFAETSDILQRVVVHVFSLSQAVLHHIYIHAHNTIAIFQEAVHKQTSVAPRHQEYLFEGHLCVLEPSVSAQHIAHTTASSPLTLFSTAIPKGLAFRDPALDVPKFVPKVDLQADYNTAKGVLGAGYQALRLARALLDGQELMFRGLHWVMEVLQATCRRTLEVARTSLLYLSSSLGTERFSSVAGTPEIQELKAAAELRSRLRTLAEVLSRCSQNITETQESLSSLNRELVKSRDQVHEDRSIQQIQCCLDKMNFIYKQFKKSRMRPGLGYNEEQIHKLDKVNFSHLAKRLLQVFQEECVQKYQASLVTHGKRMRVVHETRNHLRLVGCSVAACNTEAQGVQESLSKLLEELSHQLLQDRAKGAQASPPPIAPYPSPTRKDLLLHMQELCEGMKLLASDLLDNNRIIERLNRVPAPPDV

[11] = target: T4, Inhibitor of nuclear factor kappa-B kinase subunit epsilon (Homo sapiens); conditions: at 1 µM
[12] = target: T5, Serine/threonine-protein kinase Nek1 (Homo sapiens) (UniProt Q96PY6); conditions: at 0.1 µM
T5 sequence (whole entry): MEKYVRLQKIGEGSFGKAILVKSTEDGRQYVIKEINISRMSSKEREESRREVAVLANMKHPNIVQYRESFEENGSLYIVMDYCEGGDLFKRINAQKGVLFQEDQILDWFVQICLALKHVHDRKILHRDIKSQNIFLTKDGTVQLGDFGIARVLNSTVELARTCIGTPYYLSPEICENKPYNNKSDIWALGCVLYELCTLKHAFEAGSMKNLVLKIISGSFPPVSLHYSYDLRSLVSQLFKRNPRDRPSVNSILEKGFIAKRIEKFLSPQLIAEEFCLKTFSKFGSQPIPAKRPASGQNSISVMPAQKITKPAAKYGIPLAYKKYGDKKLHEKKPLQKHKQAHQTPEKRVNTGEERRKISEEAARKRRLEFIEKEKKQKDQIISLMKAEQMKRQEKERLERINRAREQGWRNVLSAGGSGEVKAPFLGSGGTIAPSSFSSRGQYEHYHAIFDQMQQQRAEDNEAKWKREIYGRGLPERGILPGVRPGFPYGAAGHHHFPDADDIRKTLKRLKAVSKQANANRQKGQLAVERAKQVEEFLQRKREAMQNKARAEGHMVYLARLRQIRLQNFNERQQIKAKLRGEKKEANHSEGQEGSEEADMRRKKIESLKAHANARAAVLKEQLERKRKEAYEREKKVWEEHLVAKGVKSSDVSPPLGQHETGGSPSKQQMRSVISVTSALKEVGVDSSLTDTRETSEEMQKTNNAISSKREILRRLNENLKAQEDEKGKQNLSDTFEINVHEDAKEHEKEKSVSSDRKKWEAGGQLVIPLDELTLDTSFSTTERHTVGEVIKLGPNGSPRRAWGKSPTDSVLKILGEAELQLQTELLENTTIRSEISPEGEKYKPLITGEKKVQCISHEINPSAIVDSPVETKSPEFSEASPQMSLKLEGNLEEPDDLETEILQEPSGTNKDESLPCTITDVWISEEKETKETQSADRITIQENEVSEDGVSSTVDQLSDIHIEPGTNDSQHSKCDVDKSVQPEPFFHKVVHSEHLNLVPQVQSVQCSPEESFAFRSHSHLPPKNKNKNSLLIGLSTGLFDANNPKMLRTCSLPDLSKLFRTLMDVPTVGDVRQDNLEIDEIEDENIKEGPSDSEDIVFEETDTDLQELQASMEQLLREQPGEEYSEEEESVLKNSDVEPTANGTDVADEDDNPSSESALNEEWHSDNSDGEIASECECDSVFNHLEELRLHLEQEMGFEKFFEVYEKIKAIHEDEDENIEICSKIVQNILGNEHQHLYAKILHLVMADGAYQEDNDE

[13] = target: T5, Serine/threonine-protein kinase Nek1 (Homo sapiens); conditions: at 1 µM
[14] = target: T6, Serine/threonine-protein kinase Nek2 (Homo sapiens) (UniProt P51955); conditions: at 0.1 µM
T6 sequence (whole entry): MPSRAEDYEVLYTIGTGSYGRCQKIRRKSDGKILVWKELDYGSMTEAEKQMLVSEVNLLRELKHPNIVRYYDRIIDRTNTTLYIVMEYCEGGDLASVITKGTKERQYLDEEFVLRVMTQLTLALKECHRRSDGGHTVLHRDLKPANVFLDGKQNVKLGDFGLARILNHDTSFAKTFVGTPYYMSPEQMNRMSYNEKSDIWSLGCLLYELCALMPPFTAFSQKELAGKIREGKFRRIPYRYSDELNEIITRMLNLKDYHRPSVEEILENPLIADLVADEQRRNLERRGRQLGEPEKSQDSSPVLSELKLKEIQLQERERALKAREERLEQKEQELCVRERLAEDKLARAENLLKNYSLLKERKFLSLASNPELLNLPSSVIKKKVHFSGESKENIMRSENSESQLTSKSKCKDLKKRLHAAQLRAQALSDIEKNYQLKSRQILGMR

[15] = target: T6, Serine/threonine-protein kinase Nek2 (Homo sapiens); conditions: at 1 µM
[16] = target: Serine/threonine-protein kinase Nek6 (Homo sapiens) (UniProt Q9HC98); conditions: at 0.1 µM
Chain of Serine/threonine-protein kinase Nek6 (Homo sapiens) (Q9HC98 whole entry): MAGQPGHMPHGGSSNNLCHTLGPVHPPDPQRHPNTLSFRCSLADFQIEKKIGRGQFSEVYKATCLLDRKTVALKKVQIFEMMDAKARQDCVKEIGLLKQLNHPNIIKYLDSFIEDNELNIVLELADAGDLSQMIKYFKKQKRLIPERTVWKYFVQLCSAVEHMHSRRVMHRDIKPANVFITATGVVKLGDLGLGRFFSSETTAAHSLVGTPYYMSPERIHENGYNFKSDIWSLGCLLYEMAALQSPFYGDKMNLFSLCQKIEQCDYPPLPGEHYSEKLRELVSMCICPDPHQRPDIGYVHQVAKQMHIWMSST

[17] = target: Serine/threonine-protein kinase Nek6 (Homo sapiens) (UniProt Q9HC98); conditions: at 1 µM
[18] = target: Serine/threonine-protein kinase Nek7 (Homo sapiens) (UniProt Q8TDX7); conditions: at 0.1 µM
Chain of Serine/threonine-protein kinase Nek7 (Homo sapiens) (Q8TDX7 whole entry, looked up): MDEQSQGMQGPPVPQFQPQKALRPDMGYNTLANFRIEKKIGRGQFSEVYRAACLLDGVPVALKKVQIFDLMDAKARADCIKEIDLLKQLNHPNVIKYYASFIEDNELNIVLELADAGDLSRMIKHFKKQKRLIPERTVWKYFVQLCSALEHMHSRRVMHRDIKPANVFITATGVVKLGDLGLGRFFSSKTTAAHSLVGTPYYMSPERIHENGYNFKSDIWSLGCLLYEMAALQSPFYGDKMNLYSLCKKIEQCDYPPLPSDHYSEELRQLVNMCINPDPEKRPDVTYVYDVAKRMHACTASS

[19] = target: Serine/threonine-protein kinase Nek7 (Homo sapiens) (UniProt Q8TDX7); conditions: at 1 µM
[20] = target: T7, Serine/threonine-protein kinase Nek9 (Homo sapiens) (UniProt Q8TD19); conditions: at 0.1 µM;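 note: reported value is the mean percent inhibition of NEK9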
T7 sequence (whole entry): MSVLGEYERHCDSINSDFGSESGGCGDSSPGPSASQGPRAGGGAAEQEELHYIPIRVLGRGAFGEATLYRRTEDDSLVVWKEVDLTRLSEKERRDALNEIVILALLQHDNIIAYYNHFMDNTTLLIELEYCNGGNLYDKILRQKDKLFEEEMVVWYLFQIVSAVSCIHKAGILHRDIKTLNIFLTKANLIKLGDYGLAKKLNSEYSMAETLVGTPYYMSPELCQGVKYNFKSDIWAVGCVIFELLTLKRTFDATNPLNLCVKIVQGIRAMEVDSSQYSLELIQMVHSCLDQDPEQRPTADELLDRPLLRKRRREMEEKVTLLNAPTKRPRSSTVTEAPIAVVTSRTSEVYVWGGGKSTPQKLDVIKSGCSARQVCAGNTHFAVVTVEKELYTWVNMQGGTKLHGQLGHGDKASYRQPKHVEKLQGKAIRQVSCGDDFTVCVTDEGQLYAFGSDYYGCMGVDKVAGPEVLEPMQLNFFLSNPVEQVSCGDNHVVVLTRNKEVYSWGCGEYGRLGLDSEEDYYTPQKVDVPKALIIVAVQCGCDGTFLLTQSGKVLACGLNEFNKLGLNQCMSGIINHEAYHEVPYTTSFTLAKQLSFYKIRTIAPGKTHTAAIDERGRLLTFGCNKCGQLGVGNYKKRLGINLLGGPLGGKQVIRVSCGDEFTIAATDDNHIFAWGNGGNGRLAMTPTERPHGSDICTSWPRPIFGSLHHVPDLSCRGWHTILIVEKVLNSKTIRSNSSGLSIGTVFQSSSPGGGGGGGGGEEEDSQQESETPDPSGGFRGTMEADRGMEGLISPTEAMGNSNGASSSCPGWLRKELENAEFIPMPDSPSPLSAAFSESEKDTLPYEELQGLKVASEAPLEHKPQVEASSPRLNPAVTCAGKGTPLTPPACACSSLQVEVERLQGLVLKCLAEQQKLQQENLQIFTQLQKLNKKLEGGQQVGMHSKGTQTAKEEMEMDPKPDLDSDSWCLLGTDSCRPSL

Chain of Sphingosine kinase 1 (Homo sapiens) (Q9NYA1 whole entry): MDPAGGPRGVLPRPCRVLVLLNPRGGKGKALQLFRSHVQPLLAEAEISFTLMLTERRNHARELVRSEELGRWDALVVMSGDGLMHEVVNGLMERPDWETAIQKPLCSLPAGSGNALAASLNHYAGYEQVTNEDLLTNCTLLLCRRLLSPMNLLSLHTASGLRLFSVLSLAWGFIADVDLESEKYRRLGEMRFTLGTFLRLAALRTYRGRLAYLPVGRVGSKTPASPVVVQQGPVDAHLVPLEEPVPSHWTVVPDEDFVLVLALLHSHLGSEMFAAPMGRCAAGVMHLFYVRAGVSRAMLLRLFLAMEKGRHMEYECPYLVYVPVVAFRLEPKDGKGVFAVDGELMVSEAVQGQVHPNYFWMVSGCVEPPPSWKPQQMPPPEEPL

SMILES | inhibition [1] [%] | inhibition [2] [%] | inhibition [3] [%] | inhibition [4] [%] | inhibition [5] [%] | inhibition [6] [%] | inhibition [7] [%] | inhibition [8] [%] | inhibition [9] [%] | inhibition [10] [%] | inhibition [11] [%] | inhibition [12] [%] | inhibition [13] [%] | inhibition [14] [%] | inhibition [15] [%] | inhibition [16] [%] | inhibition [17] [%] | inhibition [18] [%] | inhibition [19] [%] | inhibition [20] [%]
COc1ccc2cc(-c3c(-c4ccncc4)nc(-c4ccc(S(C)(=O)=O)cc4C)n3C)ccc2c1 | -0.37 | -0.27 | 4.01 | 3.63 | 4.57 | -0.1 | 3.23 | 6.82 | 7.83 | 6.25 | 7.25 | 3.37 | 4.4 | 5.82 | 4.5 | 0.49 | 4.51 | 5.77 | 4.57 | 6.52
O=C(Nc1n[nH]c2cc(-c3ccccc3)ccc12)C1CC1 | 0.1 | -1.1 | -0.92 | 1.99 | 6.38 | 2.61 | 7.25 | 5.63 | 3.54 | 4.3 | 4.27 | 1.53 | 3.2 | 5.82 | 6.37 | 0.8 | -0.52 | 5.67 | 3.1 | 4.27
